PubChem BioAssay (NCI)
This is part of a sample that, as a whole, favours compounds with a hit. Of some 79,000 tested, about 15% had one in any assay. Activity calls are given as the source filed them. Cut-off read from the data, not from the text of the source: active = growth inhibition above about 70%; inactive = the rest.

Tests used:
[1] = NCI Yeast Anticancer Drug Screen. Data for the rad52 strain (AID 147);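 note: 0% = growth of vehicle-treated control cultures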; details: S. cerevisiae rad52 mutant growth inhibition, hits give high values
Summary of the method: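 Inhibition of yeast growth, referenced to vehicle controls, was the measured output for a strain with defective DNA damage repair.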

[2] = NCI Yeast Anticancer Drug Screen. Data for the wt1 strain (AID 149);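 note: 0% = growth of vehicle-treated wt1 cultures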; details: S. cerevisiae wt1 strain (SPY 50644) growth inhibition, hits give high values
Summary of the method: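 Using yeast strain wt1, compound-induced growth inhibition was determined against vehicle-treated cultures.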

[3] = NCI Yeast Anticancer Drug Screen. Data for the rad50EPP+ strain (AID 151);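 note: 0% = growth of vehicle-treated control cultures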; details: S. cerevisiae rad50 mutant strain, hits give high values
Summary of the method: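 Genetically defined yeast (rad50EPP+, DNA damage repair alteration) is grown with compound, and inhibition of growth is expressed relative to vehicle-treated controls.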

[4] = NCI Yeast Anticancer Drug Screen. Data for the rad50 strain (AID 155);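 note: 0% = growth of vehicle-only cultures of the same strain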; details: S. cerevisiae rad50 strain growth inhibition, hits give high values
Summary of the method: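 Relative growth inhibition (compound vs vehicle) was measured in yeast with a defined repair-gene alteration.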

[5] = NCI Yeast Anticancer Drug Screen. Data for the mec2-1 strain (AID 157); details: S. cerevisiae mec2-1 strain, hits give high values
Summary of the method: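 Each compound was tested on mec2-1 yeast, a strain altered in DNA damage repair or cell cycle control. Growth inhibition is reported relative to vehicle.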

[6] = NCI Yeast Anticancer Drug Screen. Data for the rad14 strain (AID 159);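 note: 0% = growth of vehicle-treated control cultures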; details: S. cerevisiae rad14 strain growth inhibition, hits give high values
Summary of the method: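 Screen for anticancer potential: a yeast strain altered in DNA damage repair is grown with compound, and reduced growth is quantified against vehicle controls.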

[7] = NCI Yeast Anticancer Drug Screen. Data for the sgs1 mgt1 strain (AID 161);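 note: 0% = growth of cultures given vehicle only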; details: S. cerevisiae sgs1 mgt1 strain, hits give high values
Summary of the method: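 Genetically altered yeast, compound exposure, growth inhibition relative to vehicle.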

[8] = NCI Yeast Anticancer Drug Screen. Data for the CLN2oe strain (AID 163);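 note: 0% = growth of vehicle-only control cultures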; details: S. cerevisiae CLN2oe strain, hits give high values
Summary of the method: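 First, the altered yeast strain was treated with each compound; second, its growth was measured; finally, inhibition was derived by comparison with vehicle controls.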

[9] = NCI Yeast Anticancer Drug Screen. Data for the cln2 rad14 strain (AID 165);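 note: 0% = growth equal to vehicle treated cultures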; details: S. cerevisiae cln2 rad14 strain, hits give high values
Summary of the method: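 Test compounds were added to cln2 rad14 yeast cultures; inhibition of growth was then determined by comparison with vehicle treatment.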

[10] = NCI Yeast Anticancer Drug Screen. Data for the bub3 strain (AID 167); details: S. cerevisiae bub3 mutant strain, hits give high values
Summary of the method: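 Screening used yeast with an engineered genetic alteration affecting cell cycle control. Compound-exposed cultures were compared with vehicle cultures, and reduced growth was taken as inhibition.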

[11] = NCI Yeast Anticancer Drug Screen. Data for the wt2 strain (AID 169);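 note: 0% = growth of vehicle-treated yeast cultures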; details: S. cerevisiae wt2 strain growth inhibition, hits give high values
Summary of the method: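 The panel's yeast strains carry defined changes in DNA repair or cell cycle genes. Each strain is grown with compound, and growth loss is scored relative to vehicle.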

[12] = NCI Yeast Anticancer Drug Screen. Data for the mlh1 strain (AID 171);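 note: 0% = growth of vehicle-treated control cultures of the same strain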; details: S. cerevisiae mlh1 strain growth inhibition, hits give high values
Summary of the method: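 Inhibition values reflect reduced yeast growth in the presence of compound, referenced to vehicle controls, using a strain chosen for its alteration in DNA repair or cell cycle control.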

[13] = NCI Yeast Anticancer Drug Screen. Data for the sgs1 strain (AID 173);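 note: 0% = growth of vehicle-only control cultures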; details: S. cerevisiae sgs1 mutant, hits give high values
Summary of the method: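 Vehicle-treated cultures served as reference for growth inhibition of a yeast strain altered in DNA damage repair or cell cycle control after compound exposure.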

[14] = NCI Yeast Anticancer Drug Screen. Data for the mlh1 rad18 strain (AID 175); details: S. cerevisiae mlh1 rad18 strain growth inhibition, hits give high values
Summary of the method: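 Inhibition values reflect reduced growth of mutant yeast versus vehicle-treated controls following compound exposure; the mutations affect DNA damage repair.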

[15] = NCI Yeast Anticancer Drug Screen. Data for the rad18 strain (AID 177); details: S. cerevisiae rad18 mutant growth inhibition, hits give high values
Summary of the method: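 Steps: expose repair-mutant yeast to compound; measure growth; express as inhibition relative to vehicle control.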

[16] = at 5.0 µM (retest, dose inferred, filed as 0.5)
[17] = at 50.0 µM (retest, dose inferred, filed as 5.0)

Measured: growth inhibition

CCc1[nH]nc(C(N)=O)c1N=NN(C)C
inactive: [1]; at 1.2 µM 3% | [1]; at 3.7 µM 20% | [1]; at 11.0 µM 66% | [2]; at 1.2 µM -6% | [2]; at 3.7 µM -4% | [2]; at 11.0 µM -7% | [2]; at 33.0 µM -5% | [2]; at 100.0 µM 1% | [3]; at 1.2 µM 0% | [3]; at 3.7 µM 12% | [3]; at 11.0 µM 27% | [3]; at 33.0 µM 69% | [4]; at 1.2 µM -4% | [4]; at 3.7 µM 5% | [4]; [16] -118% | [4]; at 11.0 µM 49% | [5]; at 1.2 µM 3% | [5]; at 3.7 µM -1% | [5]; [16] -46% | [5]; at 11.0 µM 7% | [5]; at 33.0 µM 25% | [5]; [17] 11% | [5]; at 50.0 µM 17.7% | [6]; at 1.2 µM -1% | [6]; at 3.7 µM -3% | [6]; at 11.0 µM 3% | [6]; at 33.0 µM 13% | [6]; at 100.0 µM 41% | [7]; [16] -57% | [7]; [17] 14% | [7]; at 50.0 µM 12.8% | [8]; at 1.2 µM -2% | [8]; at 3.7 µM -3% | [8]; at 11.0 µM 0% | [8]; at 33.0 µM 1% | [8]; at 100.0 µM 18% | [9]; [16] -53% | [9]; [17] -35% | [9]; at 50.0 µM 21.1% | [10]; at 1.2 µM -9% | [10]; at 3.7 µM -5% | [10]; [16] -66% | [10]; at 11.0 µM -3% | [10]; at 33.0 µM -6% | [10]; [17] -84% | [10]; at 50.0 µM -15.4% | [10]; at 100.0 µM 14% | [11]; at 1.2 µM -1% | [11]; at 3.7 µM 0% | [11]; at 11.0 µM -1% | [11]; at 33.0 µM 0% | [11]; at 100.0 µM 11% | [12]; at 1.2 µM 4% | [12]; at 3.7 µM -4% | [12]; at 11.0 µM -2% | [12]; at 33.0 µM 6% | [12]; at 100.0 µM 21% | [13]; at 1.2 µM 0% | [13]; at 3.7 µM -5% | [13]; at 11.0 µM 15% | [13]; at 33.0 µM 53% | [14]; [16] -126% | [14]; [17] 1% | [15]; at 1.2 µM 1% | [15]; at 3.7 µM 6% | [15]; at 11.0 µM 28%
active: [1]; at 33.0 µM 97% | [1]; at 100.0 µM 97% | [3]; at 100.0 µM 95% | [4]; at 33.0 µM 90% | [4]; [17] 85% | [4]; at 50.0 µM 90.1% | [4]; at 100.0 µM 97% | [5]; at 100.0 µM 94% | [13]; at 100.0 µM 88% | [14]; at 50.0 µM 70.7% | [15]; at 33.0 µM 85% | [15]; at 100.0 µM 96%

O=C1C=CC(=O)N1c1ccc2c(c1)OCO2
inactive: [1]; at 1.2 µM 11% | [2]; at 1.2 µM 9% | [3]; at 1.2 µM 9% | [4]; at 1.2 µM 12% | [5]; at 1.2 µM -3% | [5]; [16] 12% | [6]; at 1.2 µM 21% | [7]; [16] 8% | [8]; at 1.2 µM -9% | [8]; at 3.7 µM 40% | [9]; [16] -4% | [10]; at 1.2 µM 2% | [10]; [16] 25% | [11]; at 1.2 µM 17% | [12]; at 1.2 µM -11% | [12]; at 3.7 µM 58% | [13]; at 1.2 µM 15% | [14]; [16] -39% | [15]; at 1.2 µM -6% | [15]; at 3.7 µM 58%
active: [1]; at 3.7 µM 94% | [1]; at 11.0 µM 100% | [1]; at 33.0 µM 100% | [1]; at 100.0 µM 100% | [2]; at 3.7 µM 96% | [2]; at 11.0 µM 100% | [2]; at 33.0 µM 100% | [2]; at 100.0 µM 100% | [3]; at 3.7 µM 80% | [3]; at 11.0 µM 99% | [3]; at 33.0 µM 99% | [3]; at 100.0 µM 99% | [4]; at 3.7 µM 86% | [4]; [16] 84% | [4]; at 11.0 µM 99% | [4]; at 33.0 µM 99% | [4]; [17] 97% | [4]; at 50.0 µM 99% | [4]; at 100.0 µM 99% | [5]; at 3.7 µM 76% | [5]; at 11.0 µM 100% | [5]; at 33.0 µM 100% | [5]; [17] 99% | [5]; at 50.0 µM 98.5% | [5]; at 100.0 µM 99% | [6]; at 3.7 µM 99% | [6]; at 11.0 µM 100% | [6]; at 33.0 µM 100% | [6]; at 100.0 µM 100% | [7]; [17] 98% | [7]; at 50.0 µM 99.2% | [8]; at 11.0 µM 100% | [8]; at 33.0 µM 100% | [8]; at 100.0 µM 99% | [9]; [17] 98% | [9]; at 50.0 µM 99% | [10]; at 3.7 µM 90% | [10]; at 11.0 µM 100% | [10]; at 33.0 µM 99% | [10]; [17] 98% | [10]; at 50.0 µM 99.2% | [10]; at 100.0 µM 99% | [11]; at 3.7 µM 99% | [11]; at 11.0 µM 100% | [11]; at 33.0 µM 100% | [11]; at 100.0 µM 100% | [12]; at 11.0 µM 100% | [12]; at 33.0 µM 100% | [12]; at 100.0 µM 99% | [13]; at 3.7 µM 85% | [13]; at 11.0 µM 100% | [13]; at 33.0 µM 100% | [13]; at 100.0 µM 100% | [14]; [17] 97% | [14]; at 50.0 µM 99.2% | [15]; at 11.0 µM 100% | [15]; at 33.0 µM 100% | [15]; at 100.0 µM 99%
